In all, about 360,000 compounds went through this assay and about 2,700 (0.75%) were called active. The sample holds actives, similar compounds and a random draw of the others, so the mix is not that of the screen. Unmarked numbers belong to inactive results. No stated cut-off is given here; in the data, active means inhibition above about 4.5%; inactive means the rest.
The compounds below were run on Methionine sulfoxide reductase A (Bos taurus) (assay: bovine MsrA enzyme inhibitors, primary screen, biochemical, absorbance, HTS (AID 651718;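 further: 0% = vehicle wells with enzyme and 100% = reference inhibitor wells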)). Details: purified bovine MsrA, absorbance read-out; at 15.5 µM; active compounds read high.
With `C[C@H](O)[C@@H]1CN2CCc3ccc(-c4ccc5c(c4)OCO5)cc3[C@@H]2C[C@@H]1N(C)C(=O)C1CCCCC1` the inhibition was -0.49%.
With `CCOc1cc(/C=C2\C(=N)N3N=C(C)SC3=NC2=O)ccc1OCCOc1ccccc1` the inhibition was -1.53%.
Work on `CC(=NNC(N)=O)c1ccc(Cl)c(-n2cccc2)c1` yielded an inhibition of -0.35%.
In the case of `CC(C)CC(CC(C)C)=NNC(=O)c1ccc(CSc2nncn2C)cc1`, the inhibition was -0.77%.
`CC(C)(C)n1nc(C2CC2)c(Br)c1NC(=O)c1ccccc1F` gave an inhibition of -0.05%.
In the case of `CCOC(=O)c1cc(C)nc(S(C)(=O)=O)c1C#N`, the inhibition was 1.83%.
For `COc1cc(Nc2nc3ccc(Cl)cc3n3cnnc23)cc(OC)c1OC`, the inhibition was -1.86%.
With `C(=N/Nc1cc(N2CCOCC2)nc(N2CCOCC2)n1)/c1ccccc1` the inhibition was 5.01% (active).
With `Cc1ccc(/C=N/NC(=O)Cn2nc(C)c(Br)c2C)o1` the inhibition was 1.58%.
Compound `COc1ccccc1-c1n[nH]nc1C1=CC(=O)CC(C)(C)C1` has an inhibition of 2.39%.
`Cc1cc(OC(=O)NCCc2ccc(F)cc2)ccc1F` was tested, and the inhibition was 0.24%.
`Cc1ccc(C)c(CN2CCC(CNC(=O)C3CCCN(c4ncnc5c4nc4n5CCCCC4)C3)CC2)c1` (stereo not drawn) gave an inhibition of 1.23%.
`Cc1cc(C(C)(C)C)cc(S(=O)(=O)Nc2ccc(C(=O)O)cc2)c1C` was tested, and the inhibition was 1.5%.
`CCCc1nc(SCC(=O)N2CCCC2)c2c(=O)n(C)c(=O)n(C)c2n1` was tested, and the inhibition was 5.22% (active).
Work on `CCCCCCCCN1C(=O)[C@@H](CC(=O)NCCCC)C[C@@]2(C(=O)OC)C1=C[C@H](C(C)(C)C)O[C@@H]2C` yielded an inhibition of 0.08%.
`CCc1ccc2c(c1)NC(=O)C2(C)Cc1ccc(OC(F)(F)F)cc1` (stereo not drawn) gave an inhibition of 1.57%.
For `COC(=O)C1=C(C)N(Cc2cccc(C(F)(F)F)c2)C(=NCc2ccccc2)NC1c1ccccc1C(F)(F)F` (stereo not drawn), the inhibition was -1.24%.
For `CC(C)(C)NC(=O)CSc1nnc(NC(=O)CCc2ccccc2)s1`, the inhibition was 0.59%.
Compound `Nc1ncnc2c1ncn2C1OC(CO)CC1O` (stereo not drawn) has an inhibition of 1.51%.
For `COC(=O)/C(C#N)=C/c1occc1C`, the inhibition was 5.68% (active).
`O=C(O)c1ccc(F)c(S(=O)(=O)Nc2ccccc2)c1` showed an inhibition of -0.45%.
Work on `Cc1ccccc1-n1c(C)cc(/C=N/NC(=O)c2ccc(CN3CCOCC3)cc2)c1C` yielded an inhibition of 1.71%.
With `COc1ccccc1CC1(C)C(=O)Nc2ccc(OC(F)(F)F)cc21` (stereo not drawn) the inhibition was -0.13%.
Work on `N#Cc1ccc(S(=O)(=O)NCC(=O)OCC(=O)NCCc2ccccc2)cc1` yielded an inhibition of 0.77%.
With `CC(=O)N1N=C(c2ccncc2)OC1(Cc1ccccc1)Cc1ccccc1` the inhibition was 11.8% (active).
`CC(=O)c1ccc(N2CCN(CC(=O)Nc3ccccc3N3CCOCC3)CC2)cc1` was tested, and the inhibition was 4.88% (active).
`CCOc1ccc(/C=N\NC(=O)c2c(C)nc3cc(C)ccn23)cc1` showed an inhibition of 3.14%.
With `CCCN1C(=O)c2[nH]nc(-c3ccccc3)c2C1c1ccccc1` (stereo not drawn) the inhibition was 0.64%.
Work on `COC(=O)[C@]12C[C@H](CC(=O)NCc3ccc(C)o3)C(=O)N(CCC3=CCCCC3)C1=C[C@H](C(C)(C)C)O[C@@H]2C` yielded an inhibition of -0.16%.
For `O=C(CSc1nnc(-c2cccnc2)n1Cc1ccco1)c1ccc(Cl)c(Cl)c1`, the inhibition was -1.02%.
With `CC(C)OCCCNC(=O)CNC(=O)c1cccs1` the inhibition was 0.37%.
Work on `Cn1nc(C(F)(F)F)c2cc(C(=O)N3CCOCC3)sc21` yielded an inhibition of -0.18%.
`CC(=O)Nc1ccc(S(=O)(=O)Oc2ccc(/C=N/N=C3/NC(=O)C(CC(=O)O)S3)cc2)cc1` (stereo not drawn) was tested, and the inhibition was 5.33% (active).
In the case of `Cc1ccc(S(=O)(=O)c2c(N)n(C)c3nc4ccccc4nc23)cc1`, the inhibition was 4.64% (active).
With `CC(=O)Nc1ccc2nc(NC(=O)CS(=O)(=O)c3ccc(F)cc3)sc2c1` the inhibition was 1.73%.
In the case of `Cc1ccc(OCCCC(=O)Nc2ccc(S(=O)(=O)Nc3cc(C)nc(C)n3)cc2)cc1`, the inhibition was 0.56%.
`Cc1sc(NC(=O)C2=COCCO2)c(C#N)c1C` was tested, and the inhibition was 0.89%.
With `COc1ccc(/C=C2\SC(=O)N(CCC(=O)NC3CCS(=O)(=O)C3)C2=O)cc1` (stereo not drawn) the inhibition was 7.15% (active).
`Cc1oc2c(c1C(=O)N1CCOCC1)C(=O)c1ccccc1C2=O` was tested, and the inhibition was 14.1% (active).
Work on `COc1ccc(S(=O)(=O)N2CCOCC2)cc1NC(=O)CSc1nnc(NC2CC2)s1` yielded an inhibition of 1.12%.
For `COC(=O)C1=C(C)N(Cc2ccccc2C(F)(F)F)C(=NCC2CC2)NC1c1cccc(Cl)c1` (stereo not drawn), the inhibition was -2.13%.
In the case of `COc1cc(/C=N/Nc2nn3cnnc3c3ccccc23)cc(OC)c1OC`, the inhibition was 5.31% (active).
`O=C(CNC(=O)C(c1ccccc1)c1ccccc1)N/N=C\c1ccc2c(c1)OCO2` gave an inhibition of 1.12%.
For `O=C(Cc1ccccc1)N/N=C/c1ccc(Cl)cc1Cl`, the inhibition was 0.83%.
`Cc1nc2ccccc2n1CC(=O)N/N=C/c1cccs1` showed an inhibition of 0.96%.
With `O=C(Cc1ccccc1)Nc1ccc(NC(=O)c2cccnc2)cc1` the inhibition was -0.64%.
`Cc1ccc(C)c2[nH]c(=O)c(CN(Cc3cccnc3)C(=S)NCc3ccco3)cc12` gave an inhibition of 0.59%.
Work on `O=C(NCCc1nnc2ccc(SCC(=O)N3CCOCC3)nn12)c1ccccc1` yielded an inhibition of -0.18%.
In the case of `CC(C(=O)Nc1ccccc1-c1ccccc1)N1CCOCC1` (stereo not drawn), the inhibition was 0.29%.
For `Cc1ccc(S(=O)(=O)N(C)c2ccc(OCC(=O)OCc3ccc(C#N)cc3)cc2)cc1`, the inhibition was 7.12% (active).
In the case of `COc1ccc(C(=O)CSc2nc(C)cc(C)n2)cc1[N+](=O)[O-]`, the inhibition was 11.2% (active).
Compound `CCCCCCCCN1C(=O)[C@@H](CC(=O)N2CCN(C(=O)OCC)CC2)C[C@@]2(C(=O)OC)C1=C[C@H](C1CCCC1)O[C@@H]2C` has an inhibition of 0.48%.
In the case of `CCOC(=O)N1CCN(C(=O)CSc2nc(C)nc3c2c(=O)n(C)c(=O)n3C)CC1`, the inhibition was -1.46%.
For `O=C(COC(=O)CCC(=O)c1cccs1)NCc1ccco1`, the inhibition was -1.07%.
For `CC(=O)C1=C(O)C(=O)N(c2cccnc2)C1c1ccc([N+](=O)[O-])cc1` (stereo not drawn), the inhibition was 3.72%.
In the case of `COc1ccccc1-c1ccc([C@@H]2C[C@H]3[C@H](CON3C)CN2S(=O)(=O)c2cc(Cl)cc(Cl)c2)cc1`, the inhibition was -0.24%.
Compound `COc1ccc(C(=O)Nc2c(N)nc(SCC(=O)N3CCC(C)CC3)[nH]c2=O)cc1OC` has an inhibition of -1.43%.
In the case of `O=C(Nc1cccc(F)c1)c1coc(=O)c(Br)c1`, the inhibition was 5.37% (active).
`Cc1cc2c(nc1C)CCCN2C` was tested, and the inhibition was 0.48%.
`CCOC(=O)C1CSCCS(=O)(=O)N1Cc1ccc(Cl)cc1` (stereo not drawn) was tested, and the inhibition was -0.33%.
Work on `CC(=O)c1ccc(S(=O)(=O)NCC2CCN(C(=O)C(=O)c3cccs3)CC2)cc1` yielded an inhibition of 0.56%.
`CCCOc1ccc(/C(O)=C2/C(=O)C(=O)N(CCN(C)C)C2c2ccc(OC)c(OC)c2)cc1` (stereo not drawn) was tested, and the inhibition was 1.66%.
`COC(=O)N/N=C/c1ccc(-c2ccc(Cl)c(Cl)c2)o1` showed an inhibition of 3.75%.
`COc1ccc(-c2ccccc2C2Cc3nnccc3CN2C(=O)Nc2ccccc2)cc1` (stereo not drawn) gave an inhibition of 2.13%.
For `CSC1=NCCN1C(=O)c1ccc(S(=O)(=O)N2CCOCC2)cc1`, the inhibition was 0.32%.
`COC(=O)[C@]12C[C@H](CC(=O)NCc3cccc(C(F)(F)F)c3)C(=O)N(Cc3ccc4c(c3)OCO4)C1=C[C@H](COCc1ccccc1)O[C@@H]2C` showed an inhibition of 0.87%.
`CCCCn1c(N)c(N(CCOC)C(=O)COc2c(C)cccc2C)c(=O)[nH]c1=O` was tested, and the inhibition was 0.79%.
Compound `Cc1cc(NCCc2c[nH]c3ccccc23)ccc1Oc1cccnc1` has an inhibition of -0.9%.
`O=c1c2ccccc2nnn1CSc1nc2sc3c(c2c(=O)n1CC1CCCO1)CCC3` (stereo not drawn) gave an inhibition of -0.37%.
For `C=CC1=CCN(S(=O)(=O)C(C)(C)C)[C@@H]1CCO`, the inhibition was -1.1%.
With `COC(=O)c1c(-c2ccc(OC)cc2)c2c(c3c4cc(OC)ccc4n(S(=O)(=O)c4ccc(F)cc4)c13)C(=O)N(C)C2` the inhibition was 1.35%.
`CN(C)S(=O)(=O)c1cccc(NC(=S)N/N=C/C(=O)c2ccccc2)c1` was tested, and the inhibition was 1.15%.
`COc1ccc(NC(=O)NNC(=O)COc2cc(C)c(Cl)c(C)c2)c(OC)c1` showed an inhibition of -0.36%.
Compound `O=C(Cc1c[nH]c2ccccc12)N/N=C/c1cccc(F)c1` has an inhibition of 0.41%.
`CCOC(=O)C1=CCC2C(=O)N(Cc3ccccc3)C(=O)C12` (stereo not drawn) gave an inhibition of -0.57%.
`Cc1ccc(S(=O)(=O)c2c[nH]c3ccc(Cl)cc3c2=O)cc1` gave an inhibition of -0.29%.
Work on `O=C(COC(=O)/C=C/c1cn(-c2ccccc2)nc1-c1cccnc1)Nc1ccc(Cl)cc1Cl` yielded an inhibition of 0.05%.
`Cc1cc(C)c2cc(C#N)c(N3CCNCC3)nc2c1` was tested, and the inhibition was 0.05%.
`COc1cccc(CC(=O)N2CCN(C(=O)C(=O)c3cccc(C(F)(F)F)c3)CC2)c1` was tested, and the inhibition was -0.48%.
For `O=C(/C=C/Sc1ncn[nH]1)c1ccc(Cl)cc1`, the inhibition was 5.19% (active).
Work on `COC(=O)[C@]12C[C@H](CC(=O)NCc3ccccc3)C(=O)N(CCC3=CCCCC3)C1=C[C@H](C(C)(C)C)O[C@@H]2C` yielded an inhibition of 0.95%.
For `CC1(C)N=C(c2ccccn2)C(C)(C)N1O`, the inhibition was 0.21%.
`Cc1ccc(S(=O)(=O)N(C)c2ccc(OCC(=O)OCC(=O)N(CC#N)c3ccccc3)cc2)cc1` gave an inhibition of 0.73%.
`Cc1ccc2nc(SCc3nnc(-c4ccccc4[N+](=O)[O-])o3)c(C#N)cc2c1` showed an inhibition of -0.69%.
`Cc1[nH]nc2c1C(c1ccc(Br)cc1)NC2=O` (stereo not drawn) was tested, and the inhibition was 0.64%.
With `C=CCN=C1NC(c2cccc(C(F)(F)F)c2)C(C(=O)OC)=C(C)N1C` (stereo not drawn) the inhibition was -0.08%.
For `COc1cccc(NC(=O)N(C)C[C@@H]2OCc3cn(nn3)CCCC(=O)N([C@@H](C)CO)C[C@H]2C)c1`, the inhibition was 0.43%.
For `CCCC(=O)N1CCC1(C)C(=O)NS(=O)(=O)c1ccc(Cl)cc1` (stereo not drawn), the inhibition was -0.68%.
With `CNC(=S)N/N=C/c1ccc(N2CCOCC2)s1` the inhibition was 3.27%.
In the case of `COc1ccc(-c2cc3ccc(OCc4nn[nH]n4)cc3oc2=O)cc1`, the inhibition was 6.87% (active).
With `Nc1ncnc2c1ncn2[C@@H]1O[C@H](C(=O)N[C@@H](CCc2ccccc2)C(=O)N2CCCN(Cc3cccs3)CC2)[C@@H](O)[C@H]1O` the inhibition was -0.82%.
For `O=C(CNC(=O)c1cccnc1)N/N=C/c1cc(Br)c(O)c(Br)c1`, the inhibition was 8.83% (active).
`C[C@H](O)[C@@H]1C(=O)N2CCc3c([nH]c4c(-c5ccc6c(c5)OCO6)cccc34)[C@@H]2C[C@@H]1N(C)C(=O)c1ccco1` gave an inhibition of -0.82%.
`CCOc1cc(-c2noc(CCC(=O)N3CCOCC3)n2)ccc1OC` gave an inhibition of -1.14%.
With `O=C(N/N=C/c1ccc(Br)o1)c1cncc(Br)c1` the inhibition was 4.63% (active).
For `COc1ccc(/C=C2\N=C3CCCN3C2=O)cc1`, the inhibition was 4.73% (active).
Compound `CN(C)C(=O)N1CCN(C(=O)[C@@H](Cc2ccccc2)NC(=O)[C@H]2O[C@@H](n3ccc(N)nc3=O)[C@H](O)[C@@H]2O)CC1` has an inhibition of 0.17%.
Compound `COC(=O)c1sccc1N/N=C(\C)c1ccc(F)c(Cl)c1` has an inhibition of -0.14%.
With `COc1ccc(C2=NS(=O)(=O)N(C)C(C(=O)N(C)Cc3ccccc3)=C2)cc1` the inhibition was 3.53%.
Work on `O=C(O)C(CCc1ccccn1)c1ccccc1` (stereo not drawn) yielded an inhibition of -0.84%.
In the case of `CCOC(=O)/C(C#N)=C\c1c(C)cc(C)c(COC(C)=O)c1C`, the inhibition was 0.74%.
With `NCCCCCC(=O)N/N=C/c1ccc2nccnc2c1` the inhibition was 4.64% (active).
For `COc1ccc2[nH]c(C(=O)N/N=C/c3cc(OC)c(OC)c(OC)c3)cc2c1`, the inhibition was 6.03% (active).
With `COCCNC(=S)N/N=C/c1c(C)[nH]c2ccccc12` the inhibition was 5.52% (active).
`COCCNC(=S)N(CCc1c(C)[nH]c2ccc(C)cc12)Cc1cccnc1` showed an inhibition of -1.51%.
With `CCN(CC)c1ccc(/C=N/NC(=O)CNC(=O)c2cccnc2)cc1` the inhibition was 4.63% (active).
Work on `COc1ccc(/C=C/C(=O)Nc2ccc(C34CC5CC(CC(O)(C5)C3)C4)cc2)cc1OC` yielded an inhibition of 2.4%.
Compound `CCOc1cc(/C=N/NC(=O)CN2CCCCC2)ccc1O` has an inhibition of 0.86%.

— PubChem BioAssay AID651718 (The Scripps Research Institute Molecular Screening Center, 2012)
